From PubChem
Shown are actives, neighbours in structure and some others; about 5.3% of the full set was active somewhere.
IMPase cell inh: IMPase inhibition in cells; inhibition (IP1 accumulation), % at 46.1 µM; AID 901; CHO-M1 cells, IP1 accumulation, HTRF TR-FRET ratio; 120,000 tested, under 10 active; active = well fitted curve in the direction sought with a large enough effect in the signal ratio, not every such curve was filed as active; inconclusive = small, poorly fitted or top-dose-only effect, or a change in a side signal; inactive = no such curve, though single readings can be large or run the other way; the % refers to the signal ratio;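 also: cells stimulated with carbachol in lithium chloride buffer; higher means more IMPase inhibition seen as more IP1 and lower FRET ratio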
Target sequence (P97697 whole entry, looked up): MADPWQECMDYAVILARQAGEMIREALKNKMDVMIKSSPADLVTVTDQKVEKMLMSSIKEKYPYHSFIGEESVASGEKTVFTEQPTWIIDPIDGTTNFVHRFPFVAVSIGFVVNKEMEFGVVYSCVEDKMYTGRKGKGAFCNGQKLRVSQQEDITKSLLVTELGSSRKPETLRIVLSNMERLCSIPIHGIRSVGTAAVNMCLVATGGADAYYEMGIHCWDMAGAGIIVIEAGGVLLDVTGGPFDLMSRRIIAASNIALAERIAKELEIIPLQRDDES
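CHO-M1 cells (CHO stably expressing M1 receptor), compound up to 46 uM final, stimulated with carbachol (50 uM as added) in buffer with 50mM LiCl, pH 7.4, 30 min at 37C. Cytosolic IP1 read by TR-FRET; AC50 from Hill fits.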
ALOX15B inhib: inhibitors of human 15-lipoxygenase 2 (ALOX15B). Potency, µM (doses to about 57.1 µM), most hits filed as inhibitors. purified 15hLO-2, xylenol orange hydroperoxide absorbance. actives 0.56% (n = 110,000); also: nearly all actives have a fitted effect of over 60% in size
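Purified human 15hLO-2 (50 nM final) preincubated with compounds 15 min at room temperature in 25 mM Hepes pH 7.5, 0.01% Triton X-100, then 45 uM arachidonic acid added for 90 min; hydroperoxide detected via ferrous/xylenol orange, 573/405 nm absorbance ratio.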
HPGD block: HPGD (human) dehydrogenase inhibition; P15428; purified HPGD, NADH fluorescence kinetic, PGE2 substrate; Potency, µM, usual class: inhibitors; actives 4.3% (n = 150,000); active = well fitted inhibition curve with a large enough effect, not every such curve was filed as active; inconclusive = small, poorly fitted or top-dose-only effect, or another doubt; inactive = no such curve, though single readings can be large or run the other way
Target sequence (P15428 whole entry, looked up): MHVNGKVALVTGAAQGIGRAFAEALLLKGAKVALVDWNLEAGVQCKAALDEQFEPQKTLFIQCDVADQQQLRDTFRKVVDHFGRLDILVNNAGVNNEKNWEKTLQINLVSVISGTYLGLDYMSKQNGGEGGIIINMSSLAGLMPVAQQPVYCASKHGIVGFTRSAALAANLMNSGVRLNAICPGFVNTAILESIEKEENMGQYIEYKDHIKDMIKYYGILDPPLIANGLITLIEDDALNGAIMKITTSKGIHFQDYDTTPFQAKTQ
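20 nM HPGD preincubated 15 min at room temperature with compound in 50 mM Tris-HCl pH 8, 0.01% Tween 20. Started with 1 mM NAD+ and 30 uM prostaglandin E2; NADH fluorescence (360/450 nm) read 5 times over 30-s intervals, last minus first.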
IMPase Li cell: membrane-permeable IMPase blocker, potentiated with lithium | CHO-M1 cells, IP1 TR-FRET (IP-One), carbachol + lithium | Potency, µM (doses to about 59.4 µM), usual class: inhibitors | actives 0.35% (n = 210,000);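 also: IP1 builds up when IMPase is blocked and the TR-FRET signal falls; nearly all actives have a fitted effect of over 50% in size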
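Readout is a homogeneous TR-FRET IP1 immunoassay (Ex 320, Em 665 and 620), where raised cytosolic IP1 lowers signal. Cells were CHO-M1 treated 30 min at 37C with test compounds plus a little lithium; AC50 values came from Hill-equation fitting.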
PNC assembly inh: blocks assembly of the perinucleolar compartment; PC3M PTB-GFP, PNC prevalence imaging, 16 h; active compounds read low; activity change (PNC), negative = inhibition, % at 10 µM; actives 3.1% (n = 140,000);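 active = readout at or below -70, meaning at least 70% loss of cells showing the perinucleolar compartment, a nuclear body marking cancer cells; inconclusive = readout between -30 and a set limit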
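Compounds are pinned in duplicate onto adhered PC3M cells stably expressing GFP-tagged PTB and incubated 16 h at 37 C. Cells are then fixed, nuclei stained with Hoechst, and PNC-positive cells counted.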
ALOX12 inhib: inhibitors of human 12-lipoxygenase (ALOX12); AID 1452; Potency, µM (top dose mostly 57.1 µM), most hits filed as inhibitors; actives 0.12% (n = 150,000); purified 12-hLO, xylenol orange hydroperoxide absorbance; P18054; also: nearly all actives have a fitted effect of over 55% in size
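Xylenol orange chromogenic assay: hydroperoxide from 12hLO oxidises Fe(II), giving red-shifted Fe(III)-XO absorbance. Conditions: 150 nM enzyme, 40 uM arachidonic acid, 25 mM Hepes pH 7.0, 0.01% Triton X-100, 30 min, room temperature.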
Of the large screens only hits and unclear results are named; the others gave an inactive call. Unless noted, calls follow the shape of the dose curve; as a rule, active = well fitted curve in the direction sought with a large enough effect; inconclusive = small, poorly fitted or top-dose-only effect, or another doubt; inactive = no such curve, though single readings can be large; an effect the other way counts as inactive or inconclusive.

COc1ccccc1-c1ccc2ncnc(N3CCOCC3)c2c1	none (no result: IMPase cell inh, HPGD block, PNC assembly inh, ALOX12 inhib)
CCC1CCC(NC2CCCCNC2=O)CC1 (stereo not drawn)	PNC assembly inh -107
COC(=O)c1c(NC(=O)c2cccc([N+](=O)[O-])c2)sc(C(N)=O)c1C	none (no result: IMPase cell inh, ALOX15B inhib, HPGD block, PNC assembly inh, ALOX12 inhib)
Cc1cccc(-c2c3c(=O)n(C)c(=O)n(C)c3c3cccnn23)c1	none
CCC(c1ccc(O)cc1)C(CC)c1ccc(O)cc1 (stereo not drawn)	ALOX15B inhib inconclusive (no result: IMPase cell inh, PNC assembly inh)
Cc1nnc2n1NC(c1ccc(Cl)cc1)C(C(=O)N(C)C1CCCCC1)S2 (stereo not drawn)	none
Cc1ccc(C)c(Cn2nnc3c(=O)[nH]c(C4CCCN(C(=O)CC(C)C)C4)nc32)c1 (stereo not drawn)	HPGD block 10µM
C=CCSc1nc2c(c(=O)[nH]c(=O)n2C)n1CC	HPGD block 14.1µM, PNC assembly inh inconclusive
Fc1ccc(C[n+]2csc3ccccc32)cc1	HPGD block 10µM (no result: ALOX15B inhib)
Nc1nnc(SCC(=O)NN2C(=O)NC3(CCCCC3)C2=O)s1	none (no result: IMPase cell inh, ALOX15B inhib)
CCc1ccc(Nc2nnc(SCc3cc(=O)n4ccsc4n3)s2)cc1	HPGD block 20µM
N=C(N)CCNC(=O)[C@@H]1CCC(N)=N1	none (no result: IMPase cell inh, PNC assembly inh)
O=[N+]([O-])c1ccccc1Sc1nccn1Cc1ccccc1	none (no result: ALOX15B inhib)
Cc1ccc(NNS(=O)(=O)c2ccc(C)cc2)cc1	ALOX15B inhib inconclusive, HPGD block 4µM, PNC assembly inh inconclusive, ALOX12 inhib inconclusive
O=C(O)C(S)[C@@H](S)C(=O)O (stereo partly drawn)	HPGD block 4.5µM (no result: IMPase cell inh, PNC assembly inh)
O=C(NN=C1C2CC3CC(C2)CC1C3)c1cc(Cl)ccc1O	HPGD block inconclusive (no result: ALOX15B inhib)
O=c1c([N+](=O)[O-])c(N2CCCCC2)c2ccccc2n1-c1ccccc1	none
CCOc1ccc(CN(C(=O)c2cc3ccccc3oc2=O)C2CC2)cc1	PNC assembly inh -100 (no result: ALOX15B inhib)
CC(C)c1nnc(NC(=O)CS(=O)(=O)Cc2ccccc2)s1	none (no result: IMPase cell inh, ALOX15B inhib, HPGD block, PNC assembly inh, ALOX12 inhib)
Cc1cc(-c2ccccc2)nc2cc(C(=O)Nc3ccc(Cl)c(Cl)c3)nn12	none (no result: ALOX15B inhib, HPGD block, IMPase Li cell, PNC assembly inh, ALOX12 inhib)
Cc1c(CN2CCC(CO)(CCOc3ccccc3)CC2)c(=O)n(-c2ccccc2)n1C	none (no result: IMPase cell inh, ALOX15B inhib, HPGD block, PNC assembly inh, ALOX12 inhib)
CCCCCCCCCCOC(=O)c1csc2nnsc12	PNC assembly inh -100 (no result: ALOX15B inhib)
c1ccc(-c2ccc(-c3ccccn3)nn2)nc1	HPGD block 25µM
O=C(COC(=O)c1ccc(Br)o1)Nc1ccc(S(=O)(=O)N2CCCC2)cc1	PNC assembly inh -80
Cn1c(=O)c2sccc2n2c(CCCC(=O)NCc3ccc4c(c3)OCO4)nnc12	PNC assembly inh -100
Cc1c(F)cccc1NS(=O)(=O)c1ccc2c(c1)NC(=O)CO2	none (no result: IMPase cell inh, ALOX15B inhib, HPGD block, PNC assembly inh, ALOX12 inhib)
CC(C)c1cccc2nc3c(c(C(C)(C)C)c12)Cn1c-3cccc1=O	HPGD block inconclusive (no result: IMPase cell inh, PNC assembly inh)
COC(=O)C(CC(=O)c1ccc(Cl)cc1)c1ccc(C)cc1 (stereo not drawn)	PNC assembly inh -100.0 (no result: ALOX15B inhib)
Cc1ccc2nc(SCC(=O)Nc3cc(C(F)(F)F)ccc3N3CCOCC3)[nH]c2c1	PNC assembly inh -104
CC(C)(Oc1ccc(Cl)cc1)C(=O)NCc1ccc(S(N)(=O)=O)cc1	none (no result: IMPase cell inh, ALOX15B inhib, HPGD block, PNC assembly inh, ALOX12 inhib)
CCc1nnc(NC(=O)C2CCN(S(=O)(=O)Cc3ccccc3)CC2)s1	PNC assembly inh -100 (no result: ALOX15B inhib)
CCOc1ccc(N2CCc3c(C)nc(SC)nc32)cc1	none (no result: IMPase cell inh, ALOX15B inhib, HPGD block, PNC assembly inh, ALOX12 inhib)
